Source: PubChem BioAssay
TcdB GH inh = TcdB glycohydrolase inhibition | inhibition, % at 9.99 µM | P18177 | AID 652162 | 350,000 tested, 0.24% active | TcdB glycohydrolase enzymatic assay, plate reader; in the data active means inhibition above about 10%
BioA inh = inhibitors of Mycobacterium tuberculosis BioA enzyme; AID 602481; purified M. tuberculosis BioA enzyme, plate reader; 360,000 tested, 0.096% active; inhibition, % at 9.99 µM; in the data active means inhibition above about 40%
FadD28 FP inh = blocks FadD28 binding to the bisubstrate probe | fluorescence polarization | inhibition, % at 12.5 µM | 360,000 tested, 0.22% active | AID 588549; in the data active means inhibition above about 8.5%, passing the limit was not always enough
PrP UTR inh = inhibition of PrP 5' UTR reporter expression; inhibition, % (concentration not given with the values); cell-based PrP 5' UTR mRNA reporter, plate reader; AID 488862; 340,000 tested, 0.35% active; in the data active means inhibition above about 52%; further: 0 = median of the neutral control wells
PfHsp40 yeast = rescue of PfHsp40-mediated yeast toxicity; 340,000 tested, 0.68% active; AID 504582; S. cerevisiae expressing PfHsp40, growth rescue, ATP luminescence; growth rescue, % at 12.5 µM; in the data active means growth rescue above about 28%, passing the limit was not always enough;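 further: yeast W303a lacking pdr1 and pdr3 grown in galactose medium; growth measured after three days at 30 °C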
Active calls of the source: *; u = inconclusive; x = no result given. The list is not random: actives were taken first. Their share in the collection is about 1.1%.

SMILES	TcdB GH inh	BioA inh	FadD28 FP inh	PrP UTR inh	PfHsp40 yeast
CCc1ccc2[nH]c(=O)c(C3C(C#N)=C(N)Oc4c3ccc3cccnc43)cc2c1 (centres undefined)	x	4	-5	5	80*
O=C(C[C@H]1CC[C@H]2[C@@H](COC[C@@H](O)CN2Cc2cc(F)cc(F)c2)O1)NC1CCCC1	-1	2	x	x	x
O=C(Cc1ccccn1)N[C@@H]1CC[C@@H](CCNC(=O)c2cc(Cl)cc(Cl)c2)O[C@@H]1CO	-2	1	x	x	x
O=C(c1ccccc1F)N1CCN(S(=O)(=O)c2ccc3ccccc3c2)CC1	0	3	-3	-8	30*
CCCNC(=O)N1CC2(CN(Cc3cccc(OC)c3)C2)c2c([nH]c3cc(OC)ccc23)[C@H]1CO	3	x	x	x	x
O=C(Nc1ccncc1)C1COc2ccccc2O1 (centres undefined)	x	1	-1	-24	0
C[C@H](CO)N1C[C@H](C)[C@H](CN(C)C(=O)Nc2ccccc2)Oc2ccc(NC(=O)NC3CCCCC3)cc2CC1=O	-1	1	x	x	x
O=S(=O)(Nc1cccc2c1CCCC2)c1ccc(Cl)cc1	x	1	-1	-4	42*
Cc1cc(C)c(S(=O)(=O)c2ccc(Cl)cc2C)c(Cl)n1	11*	x	-3	-17	1
O=C(COC(=O)c1ccc[nH]c1=O)Nc1ccc(S(=O)(=O)N2CCCC2)cc1	1	x	-4	-25	0
COc1ccc(NC(=S)Nc2cc(-c3ccccc3)[nH]n2)cc1Cl	x	0	-42	-8	0
C[C@@H]1CCCCO[C@@H](CN(C)S(=O)(=O)c2ccc(Cl)cc2)[C@@H](C)CN([C@H](C)CO)C(=O)c2cc(NS(=O)(=O)c3cn(C)cn3)ccc2O1	-1	2	x	x	x
O=C(O)c1cc(NN=C2c3ccccc3-c3ccccc32)ccc1Cl	0	4	15*	-7	138*
CCc1nc2ccccc2n1CC1CC1(Cl)Cl (centres undefined)	0	0	-1	-15	56*
Oc1c(CNc2ccccc2)cc(COCc2ccccc2)c2cccnc12	0	3	0	-1	53*
Cc1cccc(NC(=O)COC(=O)c2ccc([N+](=O)[O-])o2)c1C	-1	-1	0	-13	53*
COc1ccc(CNC(=S)NC2CCCC2)cc1	1	-3	1	-15	0
COc1ccc(OC)c(C(c2c(O)c3ccccc3oc2=O)c2c(C)n(C)n(-c3ccccc3)c2=O)c1 (centres undefined)	-3	0	-4	x	46*
Nc1nnc(CC(=O)N/N=C/c2cc([N+](=O)[O-])cc(Br)c2O)s1	1	x	37*	-17	-1
CCC1CCCCN1CCCNC(=O)c1cn(C)c2ccc(S(=O)(=O)N(C)C3CCCCC3)cc2c1=O (centres undefined)	1	0	1	-9	38*
COCCN=C1NN=C(c2cc(C)n(CC3CCCO3)c2C)CS1 (centres undefined)	-2	x	-1	15	-1
CN=C(Nc1ccc(Br)cc1)SC1CC(=O)N(c2ccc(OC)cc2)C1=O (centres undefined)	1	x	-5	-16	43*
CC(=O)Nc1ccc(S(=O)(=O)/N=C2/NC(=O)/C(=C\c3ccco3)S2)cc1	-3	x	3	1	1
O=C(NNC(=S)Nc1cccc(C(F)(F)F)c1)c1ccc(Cl)cc1Cl	x	x	5	-19	36*
O=C(CC(=O)Nc1ccccc1C(=O)O)NNC(=O)Cc1ccccc1	1	10	-3	-8	1
SMILES	TcdB GH inh	BioA inh	FadD28 FP inh	PrP UTR inh	PfHsp40 yeast
COc1cc(/C=C/C(=O)OCC(=O)NC(=O)NC(C)(C)C)ccc1OCC#N	1	x	-1	-5	83*
Cc1cccc(NC(=S)NNC(=O)c2csc3c2CCC(C)C3)c1 (centres undefined)	0	0	14*	-34	104*
O=C1Nc2ccccc2C1=Nc1ccccc1-c1ccccc1	10*	x	-4	-53	0
CCNC(=S)N/N=C(\C)c1ccc2ccccc2c1OC(F)F	1	x	-3	-23	62*
COc1ccc(S(=O)(=O)Nc2ccc3ccccc3c2)cc1C	x	-1	-6	-15	31*
C[C@H](CO)N1C[C@H](C)[C@@H](CN(C)S(=O)(=O)c2ccc(F)cc2)OCCCC[C@H](C)Oc2ccc(NS(=O)(=O)c3ccc(Cl)cc3)cc2C1=O	0	1	x	x	x
CC(=O)c1ccc(NC(=O)C2CCCN2S(=O)(=O)c2ccc(F)cc2)cc1 (centres undefined)	1	-1	-3	-15	0
CC(=O)Nc1cccc(NC(=O)c2ccc(Br)cc2)c1	10*	7	-1	-48	0
COc1ccc2sc(-c3ccc(N(C)C)cc3)c(C#CCCO)c2c1	1	-1	0	-25	u
COc1ccc(Nc2nc(N)c(C(=O)c3ccc(F)cc3)s2)cc1	0	x	-1	27	34*
COC(/C(=N/O)c1ccc(Cl)cc1)c1ccccc1 (centres undefined)	-1	1	-6	-39	122*
C=C(C)n1c(=O)n(Cc2ccc(C)cc2)c2ccccc21	-1	0	1	-17	6
CC(Oc1cc2oc(=O)c3c(c2cc1Cl)CCC3)C(=O)NCc1ccccn1 (centres undefined)	-1	63*	-1	-6	0
CCN(CC)S(=O)(=O)c1cc(C(=O)Nc2ccc(Cl)cn2)ccc1C	x	0	-3	-61	-1
O=C(Nc1cc([N+](=O)[O-])ccc1O)c1ccc2c(c1)C(=O)N(Cc1ccco1)C2=O	-2	1	12*	-12	0
O=C(NC(=S)N(CCc1ccccc1)CCc1ccccc1)c1ccco1	x	-1	-1	3	187*
CCOC(=O)N1CCN(S(=O)(=O)c2ccc(C(=O)NNc3nc4ccc(Cl)cc4s3)cc2)CC1	x	-1	12*	-18	274*
O=S1(=O)[C@H]2C[C@@H]3C=C[C@@]2(CN1Cc1cccc(F)c1)O3	-1	-3	0	-28	66*
COC1C(OC(=O)c2ccc(C)[nH]2)C(O)C(Oc2ccc3c(O)c(NC(=O)c4ccc(O)c(CC=C(C)C)c4)c(=O)oc3c2Cl)OC1(C)C (centres undefined)	1	4	20*	-4	3
C[C@@H]1CN([C@@H](C)CO)C(=O)c2cc(NC(=O)C3CCCCC3)ccc2O[C@H]1CN(C)Cc1ccc(Oc2ccccc2)cc1	x	-1	x	x	x
O=C(NNC(=O)c1cc(Cl)ccc1O)c1cccc(S(=O)(=O)N2CCOCC2)c1	2	1	-3	-23	475*
CCN(CC)C(=O)c1ccc2c(c1)C1C=CCC1C(C(=O)O)N2 (centres undefined)	6	-5	12*	-6	2
CCC(=O)N1CC2(CCN(Cc3nccs3)CC2)c2c(n(C)c3cc(OC)ccc23)[C@@H]1CO	2	x	x	x	x
Cc1csc(N(C(=O)c2ccccc2F)c2ccccc2)n1	1	x	-1	-11	-1
Cc1cc(C)c2c(N=NN(C)C)[nH]nc2n1	x	-1	1	-17	68*
CCCc1ccc2oc(C(=O)NCCc3nc(C(=O)OCC)cs3)c(C)c2c1	-2	4	-5	-36	40*
COc1ccccc1N(C)S(=O)(=O)c1ccc(C(=O)NNC(=O)c2ccccc2O)cc1	1	x	0	-3	x
C/C=C/c1ccc([C@@H]2[C@H](CO)N(C(=O)CN(C)C)C23CN(C(=O)C2CCC2)C3)cc1	0	x	x	x	x
